GLP-1R inv ag: acts as inverse agonist at human GLP-1 receptor; HEK293 GLP-1R CRE-luciferase, luminescence, 24 h; GLP-1R form is constitutively active; 410,000 compounds, 1.6% hits; Potency, µM (top dose mostly 38.3 µM), inactives show top-dose activity change, negative = inhibition, actives largely listed as inhibitors; AID 624417; P43220; further: on the % scale 0 is the no-effect control and ±100 the full control effect; nearly all actives have a fitted effect of over 55% in size
Target sequence (P43220 whole entry, looked up): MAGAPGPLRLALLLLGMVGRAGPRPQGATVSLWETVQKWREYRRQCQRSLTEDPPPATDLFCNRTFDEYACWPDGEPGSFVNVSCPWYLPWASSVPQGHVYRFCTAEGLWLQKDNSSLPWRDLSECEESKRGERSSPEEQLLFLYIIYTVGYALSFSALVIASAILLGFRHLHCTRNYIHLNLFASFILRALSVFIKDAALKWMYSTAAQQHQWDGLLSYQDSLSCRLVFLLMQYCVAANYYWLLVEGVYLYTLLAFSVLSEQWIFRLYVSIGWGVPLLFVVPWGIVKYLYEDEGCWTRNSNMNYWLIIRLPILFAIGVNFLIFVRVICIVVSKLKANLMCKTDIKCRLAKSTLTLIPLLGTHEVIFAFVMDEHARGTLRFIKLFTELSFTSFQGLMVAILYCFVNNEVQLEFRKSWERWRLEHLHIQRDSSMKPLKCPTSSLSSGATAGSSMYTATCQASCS
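HEK293 cells stably co-expressing a cAMP-responsive luciferase reporter and constitutively active GLP-1R were seeded, incubated 12 h, then exposed to compounds for 24 h at 37 C. Luminescence was read 12 min after detection reagent; inverse agonists lower signal.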
HEK293 tox: cytotoxic in the GLP-1 receptor inverse agonist counter-screen. Potency, µM (highest dose often 38.3 µM), for the others: at the top dose activity change, negative = inhibition, hits mostly inhibitors. HEK293 cAMP-luciferase reporter cells, luminescence, 24 h. 410,000 compounds, 0.13% hits. AID 624418;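 further: loss of luciferase light is scored as toxicity; on the % scale 0 is the no-effect control and ±100 the full control effect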
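To flag toxic compounds, the library was rerun on cells for 24 hr at 37 deg C and 5% CO2. Viability-linked luminescence was captured 12 min after adding luciferase detection reagent.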
ClpP mod: qHTS Assay for Activators of ClpP; Potency, µM (top dose mostly 57.5 µM), inactives show top-dose activity change, negative = active; 340,000 compounds, 1.9% hits; AID 651965, 2013; purified B. subtilis ClpP, FRET peptide cleavage, 20 min; ATP-dependent Clp protease proteolytic subunit (Bacillus subtilis (strain 168)), P80244; active means well fitted falling curve with a large enough effect; inconclusive means small, poorly fitted or top-dose-only effect; inactive means no such curve, though single readings can be large or run the other way; further: the source files actives as falling curves though it sought activators and does not explain the sign; nearly all actives have a fitted effect of over 65% in size
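ClpP 10 microg/mL final, pH 8 Tris/KCl buffer with BSA, glycerol, Tween-20; compound pinned in; FRET-FV substrate; RT 20 min; Ex320/Em430; ΔFRET vs ADEP 5.8 microM, DMSO, no enzyme.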
GLP-1R agonist: agonists of human GLP-1 receptor. HEK293 GLP-1R CRE-luciferase, luminescence, 4-6 h; cells express a hypersensitive GLP-1R form. Potency, µM (top dose mostly 45.6 µM), without a hit: top-dose activation, actives largely listed as activators. 380,000 compounds, 0.007% hits. P43220; further: % of control where 0% means no effect
* marks the source's active call; other numbers are inactive results; ? = inconclusive; / = no result shown; [ ] = another dose, or the depositor's remark. An excerpt weighted towards active compounds, which were near 3.2% of everything screened. Unless noted, the call rests on the fitted dose curve; in most records, active means well fitted curve in the direction sought with a large enough effect; inconclusive means small, poorly fitted or top-dose-only effect, or another doubt; inactive means no such curve, though single readings can be large; an effect the other way counts as inactive or inconclusive. Potency means the concentration at half of the fitted maximal effect.

SMILES | GLP-1R inv ag | HEK293 tox | ClpP mod | GLP-1R agonist
NNC(=O)c1ccc(OCC2CC(c3ccc(Cl)cc3)=NO2)cc1 (centres undefined) | 12.6µM* | 12.6µM* | -3.2% | 3.1%
O=c1[nH]c(=S)[nH]c(O)c1N=Nc1ccc2c(c1)OCO2 | 5.7% | 10µM* | 0.9% | -3.2%
COc1ccc(CN2Cc3cnnn3-c3ccccc3C2C#N)cc1 (centres undefined) | 2.82µM* | ? | 0.9% | -13.0%
Cc1ccccc1C(=O)Nc1ccc(C(=O)OCc2cc(=O)n3nc(C4CC4)sc3n2)cc1 | ? | -12.2% | -6.4% | /
CCN(CC)S(=O)(=O)c1ccc(C(=O)NC(=S)N2CCN(c3ccccc3O)CC2)cc1 | ? | -19.3% | -3.4% | -5.1%
Cc1c(CCCN)c2ccccc2n1Cc1ccccc1 | ? | ? | -13.7% | 5.9%
CC12CCC3C(CCC4(O)CC(O)CCC34C=O)C1(O)CCC2C1=CC(=O)OC1 (centres undefined) | ? | ? | 2.4% | -6.0%
COc1ccccc1N1CCN(C(=O)c2sc3nc(C)nc(N4CCN(c5ccccn5)CC4)c3c2C)CC1 | 5.01µM* | ? | -1.9% | -0.4%
Cn1c(SSc2ccc(-c3cccnc3)n2C)ccc1-c1cccnc1 | ? | ? | / | 7.8%
COc1ccccc1-n1c(CNCC2CCCO2)nc2ccccc2c1=O (centres undefined) | 39.4% | 0.6% | -0.9% | 1.0%
COC(=O)C1=C(c2ccc(Cl)c(C(F)(F)F)c2)C[C@@H]2CC[C@H]1N2C(=O)N1CCCC1 | ? | 2.3% | 2.5% | 13.4%
Cc1ccc(S(=O)(=O)N2CCC(C(=O)N3CCC4(CC3)OCCO4)CC2)cc1 | 2.8% | 4.6% | -1.0% | 4.6%
COc1ccc(S(=O)(=O)NCC2CCC(C(=O)N3CCC4(CC3)OCCO4)CC2)cc1 (centres undefined) | 2.5% | 4.8% | 10µM* | 0.1%
Cc1cc(NC(=O)c2cccn(Cc3ccccc3)c2=O)no1 | 9.7% | 3.2% | -13.5% | /
Cc1ccc(-c2cc(-c3ccc(C)cc3)[n+](C)o2)cc1 | ? | -38.2% | 14.1µM* | -19.6%
Cc1oc(-c2ccc(Cl)cc2)nc1CN1CCC(C(=O)NCCCN2CCN(c3cccc(Cl)c3)CC2)CC1 | ? | -0.7% | -0.5% | /
COc1ccc(C(=O)Nc2ccc(S(=O)(=O)N(Cc3ccccc3)c3ccccc3)cc2)cc1 | 5.01µM* | -8.6% | ? | /
Cc1cccc(/C=C(\c2nc3ccccc3[nH]2)S(=O)(=O)c2ccccc2)c1 | 5.01µM* | 8.91µM* | / | 0.2%
CC(C)(C)OC(=O)c1c(N)n(Cc2ccco2)c2nc3ccccc3nc12 | ? | 370.0% | -0.8% | -1.1%
CCC1(C)Cc2ccccc2-c2c1c(=O)n(Cc1ccccc1)c1nnnn21 (centres undefined) | -15.2% | -3.2% | 31.6µM* | -0.6%
CC(=O)[C@@]1(O)CC[C@@H]2[C@@H]3CCC4=CC(=O)CC[C@]4(C)[C@]3(F)[C@@H](O)C[C@@]21C | / | / | / | -6.3%
ClC[C@H]1CO1 (tested in a mixture with another compound) | / | / | / | -0.5%
CC(=O)C1C(N2CC2)CC2C3CCC4=CC(=O)CCC4(C)C3CCC21C (centres undefined) | -20.2% | ? | 14.1µM* | 4.5%
Cc1ccc(S(=O)(=O)N(CC(=O)N2CCC(C)CC2)Cc2ccccc2F)cc1 | ? | ? | -1.9% | -0.7%
CN(C)C1(c2nnnn2CCOC(=O)Nc2ccc(Cl)cc2)CCCCC1 | 7.08µM* | -17.0% | -13.4% | 1.9%
Cc1cc(NC(=O)c2cccn(Cc3cccc(Cl)c3)c2=O)no1 | 9.2% | -5.2% | 35.5µM* | 14.7%
CCC(C)OC(=O)c1c(N)n(Cc2cccs2)c2nc3ccccc3nc12 (centres undefined) | ? | 48.0% | 14.1µM* | 0.0%
C/C(CC(=O)Nc1ccc(Cl)c(C(F)(F)F)c1)=N\NC(N)=S | 10µM* | ? | / | 1.9%
Cc1ccc([C@H]2N[C@]3(CCCN(Cc4ccc(C(F)(F)F)cc4)C3=O)[C@H]3C(=O)N(Cc4ccccc4)C(=O)[C@@H]23)cc1 | ? | -2.4% | 2.0% | -1.6%
CC(C)n1c(N2CCN(S(=O)(=O)c3cccc([N+](=O)[O-])c3)CC2)nc2ccccc21 | ? | -25.9% | / | 5.1%

Bioassay records: PubChem, National Center for Advancing Translational Sciences (NCATS)
